This is an account of results in PubChem BioAssay (NCI).

About 83,000 compounds went through this panel and 20% of them were active in at least one assay; those are over-represented in the sample as a whole.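 A percent growth of 40 corresponds to 60% growth inhibition; 0 means no net growth; -100 means all cells died. Active threshold: below 10.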 A number with no mark means an inactive call. Activity calls are given as the source filed them.

Some test systems named below: SR leukemia; RPMI-8226 leukemia; OVCAR-8 ovarian; OVCAR-5 ovarian; OVCAR-4 ovarian; SK-OV-3 ovarian; IGROV1 ovarian; OVCAR-3 ovarian; HS 578T breast; NCI/ADR-RES ovarian; T-47D breast; BT-549 breast; MDA-MB-435 melanoma; SW-620 colon; MCF7 breast; HCT-116 colon; HCC-2998 colon; KM12 colon.
What all share (assay): NCI-60 one-dose screen, 48 h (100 = growth as untreated, 0 = no growth, -100 = all killed)
Holding throughout (settings): 10 µM unless noted

`CCOC(=O)c1cnc2sc(-c3ccc(OC)cc3)nc2c1Cl`: the growth in the experiment with SR leukemia was 96.8%; with RPMI-8226 leukemia it was 93.1%; in the experiment on OVCAR-8 ovarian, 112%; in the experiment with OVCAR-5 ovarian it was 118%; in the experiment with OVCAR-4 ovarian, 86.9%; in the experiment on SK-OV-3 ovarian it was 121%. Further, the growth is 102% in the experiment on IGROV1 ovarian; 108% with OVCAR-3 ovarian; 89.3% with HS 578T breast; 90% in the experiment with NCI/ADR-RES ovarian; 97.2% in the experiment on T-47D breast; 107% in the experiment with BT-549 breast. The growth was 87.7% in the experiment with MDA-MB-435 melanoma; 114% in the experiment on SW-620 colon; 88% in the experiment on MCF7 breast; 87.8% in the experiment with HCT-116 colon; 114% in the experiment on HCC-2998 colon; 90.7% with KM12 colon.

For `COC(=O)c1cc(-c2cc(OC)c(OC)c(OC)c2)[nH]c1N/N=C/c1c(Cl)cccc1Cl`, the growth is -17.6% (active) with SR leukemia; 18.4% in the experiment on RPMI-8226 leukemia; 5.44% (active) with OVCAR-8 ovarian; 22.7% in the experiment with OVCAR-5 ovarian; 5.08% (active) with OVCAR-4 ovarian; 28.3% in the experiment on SK-OV-3 ovarian. Moreover, the growth with IGROV1 ovarian is -54.8% (active); in the experiment with OVCAR-3 ovarian, 9.29% (active); with HS 578T breast, -5.55% (active); with NCI/ADR-RES ovarian it was 6.82% (active); in the experiment with T-47D breast it was 9.55% (active); in the experiment with BT-549 breast, 128%. In addition, the growth with MDA-MB-435 melanoma is -2.15% (active); in the experiment with SW-620 colon, 44.9%; in the experiment with MCF7 breast it was 7.14% (active); in the experiment with HCT-116 colon, 5.15% (active); in the experiment on HCC-2998 colon, -62% (active); in the experiment on KM12 colon it was 15%.

For `C=CN(C(=O)N1CCN(c2cc3c(cc2F)c(=O)c(C(=O)O)cn3C2CC2)CC1)c1nc(-c2ccc(C)cc2)cs1`, the growth in the experiment with SR leukemia was 13.7%; with RPMI-8226 leukemia it was 7.02% (active); in the experiment on OVCAR-8 ovarian, 14.1%; in the experiment on OVCAR-5 ovarian, 38.5%; with OVCAR-4 ovarian it was 23.3%; in the experiment on SK-OV-3 ovarian, -5.97% (active). Also, the growth in the experiment with IGROV1 ovarian is 22.4%; in the experiment with OVCAR-3 ovarian, 5.61% (active); with HS 578T breast, 13.8%; in the experiment with NCI/ADR-RES ovarian it was 44.9%; with T-47D breast, 36.3%; in the experiment on BT-549 breast, 11.9%. The growth with MDA-MB-435 melanoma was 22.1%; in the experiment with SW-620 colon, 20.8%; in the experiment with MCF7 breast, 7.94% (active); with HCT-116 colon it was 10.9%; with HCC-2998 colon, 39%; with KM12 colon it was 21.9%.

Turning to `O=C(OCC(O)(CO)C(=O)NC12CC3CC(CC(C3)C1)C2)c1ccc(Cl)cc1` (configuration not stated), the growth in the experiment on SR leukemia is 86%; with RPMI-8226 leukemia, 105%; in the experiment on OVCAR-8 ovarian, 92.2%; in the experiment with OVCAR-5 ovarian, 100%; in the experiment on OVCAR-4 ovarian, 107%; in the experiment with SK-OV-3 ovarian, 99.7%. Moreover, the growth in the experiment on IGROV1 ovarian is 110%; in the experiment with OVCAR-3 ovarian, 101%; with HS 578T breast it was 88.5%; with NCI/ADR-RES ovarian, 98.6%; with T-47D breast it was 88.9%; in the experiment on BT-549 breast it was 102%. For the same compound, the growth is 101% in the experiment on MDA-MB-435 melanoma; 103% in the experiment on SW-620 colon; 91.6% in the experiment with MCF7 breast; 99.8% in the experiment with HCT-116 colon; 106% in the experiment on HCC-2998 colon; 103% in the experiment with KM12 colon.

As for `Oc1cccc(-c2nc(-c3n[nH]c(=S)n3-c3ccccc3)cc3c2[nH]c2ccccc23)c1`, the growth in the experiment with SR leukemia was 19.2%; with RPMI-8226 leukemia, 17.8%; in the experiment on OVCAR-8 ovarian, 24.7%; with OVCAR-5 ovarian, 73.1%; in the experiment on OVCAR-4 ovarian, 56.8%; in the experiment on SK-OV-3 ovarian it was 37.3%. In addition, the growth in the experiment on IGROV1 ovarian is 24%; in the experiment with OVCAR-3 ovarian, 3.83% (active); with HS 578T breast it was 35.1%; in the experiment with NCI/ADR-RES ovarian, 91.6%; in the experiment with T-47D breast, 47.7%; with BT-549 breast it was -15.9% (active). The growth is 3.44% (active) with MDA-MB-435 melanoma; 20% in the experiment on SW-620 colon; 17.8% in the experiment with MCF7 breast; 10.6% in the experiment on HCT-116 colon; -15.2% (active) in the experiment with HCC-2998 colon; 13% in the experiment on KM12 colon.

For the compound `Nc1n[nH]c2cccc(C#Cc3cccc(C(=O)Nc4ccc(Cl)c(C(F)(F)F)c4)c3)c12`, the growth was 56% in the experiment on SR leukemia; 53.1% in the experiment with RPMI-8226 leukemia; 65.8% in the experiment with OVCAR-8 ovarian; 43.4% in the experiment with OVCAR-5 ovarian; 56.2% in the experiment on OVCAR-4 ovarian; 106% in the experiment with SK-OV-3 ovarian. Moreover, the growth in the experiment with IGROV1 ovarian is 35.8%; with OVCAR-3 ovarian, 81.6%; with HS 578T breast it was 53.3%; in the experiment on NCI/ADR-RES ovarian, 62.2%; in the experiment with T-47D breast, 33.5%; with BT-549 breast, 78.3%. Besides, the growth was 42.8% in the experiment with MDA-MB-435 melanoma; 61.8% in the experiment with SW-620 colon; 50.2% in the experiment on MCF7 breast; 28.5% in the experiment with HCT-116 colon; 49.4% in the experiment on HCC-2998 colon; 59.4% in the experiment on KM12 colon.

`CC(C)=CC(=O)C1C(=O)c2ccccc2C1=O`: the growth in the experiment on SR leukemia was 91.3%; in the experiment on RPMI-8226 leukemia, 103%; in the experiment on OVCAR-8 ovarian, 97.8%; in the experiment with OVCAR-5 ovarian, 97.3%; in the experiment on OVCAR-4 ovarian, 102%; in the experiment on SK-OV-3 ovarian, 90.4%. Besides, the growth in the experiment on IGROV1 ovarian was 70.5%; in the experiment with OVCAR-3 ovarian it was 95.7%; in the experiment on HS 578T breast, 102%; in the experiment on NCI/ADR-RES ovarian it was 108%; in the experiment with T-47D breast, 97.3%; in the experiment on BT-549 breast, 108%. The growth in the experiment on MDA-MB-435 melanoma is 98.9%; in the experiment on SW-620 colon it was 102%; in the experiment on MCF7 breast, 93.4%; with HCT-116 colon it was 103%; in the experiment with HCC-2998 colon, 111%; in the experiment on KM12 colon, 103%.

Consider `C#Cc1ccc(NC(=O)Cc2ccc(/C=C/C(=O)c3nccn3C)cc2)cc1`, for which the growth in the experiment with SR leukemia was 20.8%; in the experiment with RPMI-8226 leukemia, 19.2%; in the experiment on OVCAR-8 ovarian it was 26.2%; with OVCAR-5 ovarian, 105%; in the experiment on OVCAR-4 ovarian, 69.9%; with SK-OV-3 ovarian it was 109%. Besides, the growth in the experiment on IGROV1 ovarian is 52.8%; in the experiment with OVCAR-3 ovarian, 12%; in the experiment with HS 578T breast, 35.7%; in the experiment with NCI/ADR-RES ovarian, 34.5%; in the experiment on T-47D breast, 69.2%; with BT-549 breast it was 71.2%. Also, the growth was 83.6% with MDA-MB-435 melanoma; 15.8% in the experiment with SW-620 colon; 21.5% in the experiment with MCF7 breast; 21.6% in the experiment with HCT-116 colon; 82.3% in the experiment on HCC-2998 colon; 25.6% with KM12 colon.

As to `CC1(C)CCC[C@]23C(=O)O[C@](O)(C(=O)C4=C[C@@](C)(/C=C/CCCc5ccc6ccc7cccc8ccc5c6c78)CC[C@@]42O)[C@@H]13`, the growth is 9% (active) in the experiment on SR leukemia; -21.4% (active) in the experiment with RPMI-8226 leukemia; -34.2% (active) in the experiment with OVCAR-8 ovarian; -75.7% (active) with OVCAR-5 ovarian; -92.3% (active) in the experiment with OVCAR-4 ovarian; -66.2% (active) in the experiment on SK-OV-3 ovarian. For the same compound, the growth was -83% (active) in the experiment on IGROV1 ovarian; -82% (active) with OVCAR-3 ovarian; -7.13% (active) in the experiment on HS 578T breast; -18.7% (active) in the experiment with NCI/ADR-RES ovarian; -60.5% (active) in the experiment on T-47D breast; -71.9% (active) in the experiment on BT-549 breast. The growth was -92.4% (active) with MDA-MB-435 melanoma; -63.3% (active) in the experiment on SW-620 colon; -57.4% (active) with MCF7 breast; -91.8% (active) in the experiment on HCT-116 colon; -86% (active) with HCC-2998 colon; -83.3% (active) in the experiment on KM12 colon.
